The campaign covered roughly 410,000 compounds. About 490 (0.12%) were called active. A call without a number means that no potency is given here. About 1% were inconclusive and are not listed. Calls follow the shape of the dose curve; as a rule, active = well fitted inhibition curve with a large enough effect; inconclusive = small, poorly fitted or top-dose-only effect; inactive = flat fitted curve, though single readings scatter. Only a selection was taken, and actives are over-represented in it overall.
The compounds below were run against pyruvate kinase (Trypanosoma brucei) (UniProt Q57TT1) (assay: qHTS of Trypanosoma Brucei Inhibitors). Settings: TbPYK enzyme, Kinase-Glo Plus ATP luminescence, 45 min; series mostly up to 76.8 µM.
Description: Members of the Trypanosomatidae family of parasitic protozoans cause a spectrum of diseases throughout the tropical and subtropical world. Sleeping sickness, caused by two subspecies of Trypanosoma brucei, is endemic to areas of sub-Saharan Africa, while Chagas' disease, a manifestation of Trypanosoma cruzi infection, is prevalent throughout Central and South America. In addition, many species of Leishmania are responsible for a range of cutaneous and visceral diseases, causing ulcers, destructive lesions and kalaazar, a lethal infection of the viscera. These diseases cause severe public health and economic burdens on populations that are often already caught in a tragic cycle of poverty, poor nutrition and disease. Collectively, parasites of the trypanosomatid family infect 30 million people worldwide (~500 million live in endemic areas), and account for ~130K deaths annually. Existing treatments have developed little in the past 50 years, and suffer from toxicity, poor efficacy and resistance; the goal of this project is to develop lead drugs that will be suitable for entry into pre-clinical trials.
Glycolysis in axenically cultured T. cruzi, representing the intracellular pathogenic stage, is also essential for these parasites. {Engel, 1987} This project aims to discover and optimize selective inhibitors of the glycolytic enzyme pyruvate kinase (PYK) from Trypanosoma brucei, the parasite that causes sleeping sickness. […] Trypanosomatid PYKs show significant differences from their human counterparts including only 47-50% sequence identity and different allosteric and activation properties.{Callens, 1992} To this end, a qHTS was done against the MLSMR to discover inhibitors.
NIH Molecular Libraries Probe Production Network [MLPCN]
NIH Chemical Genomics Center [NCGC]
PI Name: Malcolm Walkinshaw, University of Edinburgh
2 uL of TbPYK/substrate buffer (columns 1-3, 5-48) are dispensed into Greiner white solid bottom 1536-well assay plates; column 4 receives only TEA buffer as 0x TbPYK controls. Compounds are then transferred via Kalypsys pin tool equipped with 1536-pin array (10 nL slotted pins, V&P Scientific, San Diego, CA). Following addition of compound, 2 uL of ADP (130 uM final concentration, all columns) is added to initiate the reaction. The plates are then incubated at room temperature for 45 minutes. Kinase-Glo Plus reagent is added (3 uL) and plates incubated for 10 minutes, before being transferred to a ViewLux high-throughput CCD imager (PerkinElmer) wherein single end-point measurements of luminescence are acquired using a clear filter. All reagents are diluted in an assay buffer consisting of 50 mM TEA (pH 7.2), 100 mM KCl, 10 mM MgCl2, 0.05% BSA and 0.01% Tween-20.
All screening operations will be performed on a fully integrated robotic system (Kalypsys, San Diego, CA) containing one RX-130 and two RX-90 anthropomorphic robotic arms (Staeubli, Duncan, SC). Library plates will be screened starting from the lowest and proceeding to the highest concentration. Vehicle-only plates, with DMSO being pin-transferred to columns 5-48, will be inserted uniformly at the beginning and the end of each library in order to monitor and record any shifts in the background, which can be affected by reagent dispensers or loss in enzyme activity over time. Screening data will be corrected, normalized, and concentration-effect relationships will be derived by using publicly-available curve fitting algorithms developed in-house (http://ncgc.nih.gov/pub/openhts).
Also: nearly all actives have a fitted effect of over 50% in size.
Potency is read from the fitted curve at half-maximal effect.

Row | SMILES | Potency
1 | O=C(c1cnccn1)N1CCC2(CCCN(Cc3ccccc3)C2)CC1 | inactive
2 | O=c1[nH]c2ccccc2n2c(-c3ccccc3)nnc12 | 2.82 µM (active)
3 | CC1(C)OC2CC(=O)OC[C@@]23C1CC(=O)[C@]1(C)C3CC[C@@]2(C)C(c3ccoc3)OC(=O)C3O[C@@]321 (stereo partly specified) | inactive
4 | COc1cc(C[C@H]2NCCc3cc(O)c(O)cc32)cc(OC)c1OC | inactive
5 | COCCn1c(=O)c(-c2ccc(OC)cc2)nc2cnc(Oc3cccc(Cl)c3)nc21 | inactive
6 | Cc1ccc(-c2ncc(Cl)cc2-c2ccc(S(C)(=O)=O)cc2)cn1 | inactive
7 | CCNC[C@H](O)c1cccc(O)c1 | inactive
8 | C=CCN1CCC23c4c5ccc(O)c4O[C@H]2C(=O)CC[C@@]3(O)C1C5 (stereo partly specified) | inactive
9 | CC(C)Cn1c(=O)c2ccccc2n2c(-c3cccc(Cl)c3)nnc12 | inactive
10 | O=c1c(-c2cc(F)cc(F)c2)nc2cnc(Oc3ccccc3)nc2n1C[C@H]1CCCO1 | inactive
11 | COc1cc2c(cc1OC)CC(=O)N(CCCN(C)C[C@H]1Cc3cc(OC)c(OC)cc31)CC2 | inactive
12 | CCC(=O)N1CCc2cc(Br)cc(S(=O)(=O)Nc3ccc(C)cc3C)c21 | inactive
13 | O=C(Nc1cccc(C(F)(F)F)c1)c1cc(Br)cc(Br)c1O | inactive
14 | Nc1ccccc1SC(C[N+](=O)[O-])c1ccccc1 (stereo unspecified) | 12.6 µM (active)
15 | COCC(=O)N1CCC2(CCCN(c3ccccc3)C2)CC1 | inactive
16 | CC(C)(O)c1ccccc1CC[C@H](SCC1(CC(=O)O)CC1)c1cccc(/C=C/c2ccc3ccc(Cl)cc3n2)c1 | inactive
17 | Cc1nc2cnc(N3CCNCC3)nc2n(Cc2ccc(F)cc2)c1=O | inactive
18 | CCOC(=O)c1c(NC(=O)CSc2cn(CCNC(=O)c3cccc(C(F)(F)F)c3)c3ccccc23)sc2c1CCC2 | inactive
19 | CO/N=C(\C(=O)N[C@@H]1C(=O)N2C(C(=O)O)=C(Cn3nnc(C)n3)CS[C@H]12)c1csc(N)n1 | inactive
20 | CCOc1ccc(N2C(=O)/C(=C/c3ccc(C)o3)N(C)C2=S)cc1 | 28.2 µM (active)
21 | CCOC(=O)Cc1cccc(-c2cc(CCCCCCc3ccc(O[C@H]4O[C@H](COC(C)=O)[C@@H](OC(C)=O)[C@H](OC(C)=O)[C@@H]4OC(C)=O)c(-c4cccc(CC(=O)OCC)c4)c3)ccc2O[C@H]2O[C@H](COC(C)=O)[C@@H](OC(C)=O)[C@H](OC(C)=O)[C@@H]2OC(C)=O)c1 | inactive
22 | O=C(c1ncn2c1c(=O)[nH]c1ccccc12)N1CCc2ccccc2C1 | inactive
23 | CC(C)NC(=O)N1CC[C@@]2(CCCN(C(=O)c3cccc(F)c3)C2)C1 | inactive
24 | CCC(C)C(N)C1=NC(C(=O)NC(CC(C)C)C(=O)NC(CCC(=O)O)C(=O)NC(C(=O)NCCCCC2NC(=O)C(CC(N)=O)NC(=O)C(CC(=O)O)NC(=O)C(Cc3cnc[nH]3)NC(=O)C(Cc3ccccc3)NC(=O)C(C(C)CC)NC(=O)C(CCCN)NC2=O)C(C)CC)CS1 (stereo unspecified) | inactive
25 | C=CCn1c(C)cc(C2=NNC(=NCC)SC2)c1C | 17.8 µM (active)
26 | CC1(C)NC(=O)N(CC(=O)Nc2ccc(-c3ccccc3)cc2)C1=O | inactive

Row | SMILES | Potency
27 | COc1ncc2nc(-c3ccc(Cl)cc3)c(=O)n(-c3ccccc3)c2n1 | inactive
28 | CCCCC(=O)OCC(=O)[C@H]1[C@H](C)C[C@@H]2[C@@H]3C[C@@H](F)C4=CC(=O)C=C[C@]4(C)[C@@]3(F)[C@@H](O)C[C@@]21C | inactive
29 | COc1ccc(C(=O)N2CCC3(CCCN(C(c4ccccc4)c4ccccc4)C3)CC2)cc1 | inactive
30 | N#Cc1cccc(-c2nc3cnc(N4CCNCC4)nc3n(C3CC3)c2=O)c1 | inactive
31 | Cc1ccc(NC(=O)Cn2c(=O)n(-c3ccccc3)c(=O)c3c4c(sc32)CCCC4)cc1 | inactive
32 | CS(=O)(=O)N1CCC2(CC1)CN(Cc1ccccc1)C2 | inactive
33 | O=C(c1csnn1)N1CCC2(CCN(Cc3nccs3)CC2)CC1 | inactive
34 | CC[C@]1([C@H]2O[C@@H]([C@@H]3O[C@](O)(CO)[C@@H](C)C[C@H]3C)C[C@H]2C)CC[C@@H]([C@]2(C)CC[C@@]3(C[C@@H](O)[C@@H](C)[C@@H]([C@H](C)[C@H](OC)[C@H](C)C(=O)O)O3)O2)O1 | inactive
35 | CC(C)NC(=O)N1CCCC2(CCN(C(=O)c3cccn3C)CC2)C1 | inactive
36 | CC(=O)N1CCC2(CCCN(Cc3ccccc3)C2)CC1 | inactive
37 | O=C(/C=C/c1cccc(F)c1)NC1CC1 | inactive
38 | CC1(C)OC2CO[C@]3(COS(N)(=O)=O)OC(C)(C)OC3C2O1 (stereo partly specified) | inactive
39 | CC(C)NC(=O)N1CC[C@@]2(CCCN(C(=O)c3cccn3C)C2)C1 | inactive
40 | c1ccc2sc(SNC3CCCCC3)nc2c1 | inactive
41 | CCCc1c2oc(C(=O)O)cc(=O)c2cc2c(=O)cc(C(=O)O)n(CC)c12 | inactive
42 | CC1(C)OC[C@@H](COC(=O)CCc2ccc(OC[C@@H](O)CNCCNC(=O)N3CCOCC3)cc2)O1 | inactive
43 | CCCCC1C(=O)NC(=O)N(C2CCCCC2)C1=O (stereo unspecified) | inactive
44 | O=C(c1ccncc1)N1CCC2(CCN(Cc3cc(C(F)(F)F)cc(C(F)(F)F)c3)CC2)CC1 | inactive
45 | COc1cc([C@@H]2c3cc4c(cc3[C@@H](O[C@@H]3O[C@@H]5CO[C@@H](C)O[C@H]5[C@H](O)[C@H]3O)[C@H]3COC(=O)[C@H]23)OCO4)cc(OC)c1OP(=O)(O)O | inactive
46 | COc1ccc(-c2nc3cnc(OC)nc3n(Cc3ccc(F)cc3)c2=O)cc1 | inactive
47 | COc1cc(C[C@H](C)N)c(OC)cc1Br | inactive
48 | CS(=O)(=O)N1CCC[C@@]2(CCN(c3ccncc3)C2)C1 | inactive
49 | O=C1c2c(O)cccc2[C@@H]([C@@H]2O[C@H](CO)[C@@H](O)[C@H](O)[C@H]2O)c2cc(CO)cc(O)c21 | inactive
50 | CC(=O)O[C@]1(C(C)=O)CC[C@@H]2[C@@H]3C=C(C)C4=CC(=O)CC[C@@]4(C)[C@H]3CC[C@]21C | inactive
51 | CC1(C)[C@H](O[C@H]2O[C@H](C(=O)O)[C@@H](O)[C@H](O)[C@H]2O[C@@H]2O[C@H](C(=O)O)[C@@H](O)[C@H](O)[C@H]2O)CC[C@@]2(C)[C@H]1CC[C@]1(C)[C@H]2C(=O)C=C2[C@H]3C[C@@](C)(C(=O)O)CC[C@]3(C)CC[C@]21C | inactive
